According to PubChem BioAssay (Tox21):
Results filed as inconclusive are left out. The source made the active and inactive calls. Calls follow the shape of the dose curve; as a rule, active = well fitted curve in the direction sought with a large enough effect in the repeat runs; inconclusive = weak or mixed curves; inactive = no such curve, though single readings can be large; an effect the other way counts as inactive or inconclusive.

How the values were obtained:
[1] = Human pregnane X receptor (PXR) small molecule agonists, qHTS cell viability counter screen (AID 1346977); also: nearly all actives have a fitted effect of over 50% in size
Outline: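 Cytotoxicity counter screen run in the same wells as the PXR luciferase assay, using PXR-Luc HepG2 cells in charcoal-stripped serum medium. Viability: CellTiter-Fluor fluorescence after 24hr compound treatment.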

[2] = Caspase-3/7 induction in HepG2 cells by small molecules, qHTS assay (AID 1346978); also: nearly all actives have a fitted effect of over 15% in size
Outline: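 Wild-type HepG2 cells (2,000/well) were settled 5 h at 37 C, 5% CO2, then exposed to compounds in DMSO for 17 h. Caspase-3/7 activity was read by luminescence 30 min after adding Caspase-Glo 3/7 reagent at room temperature.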

[3] = Caspase-3/7 induction in CHO-K1 cells by small molecules, qHTS cell viability counter screen (AID 1346979); also: nearly all actives have a fitted effect of over 35% in size
Outline: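 Cytotoxicity counter screen run in parallel with the caspase-3/7 assay: CHO-K1 cells, 16hr compound treatment at 37C, then CellTiter-Fluor for 1hr before fluorescence reading.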

[4] = Caspase-3/7 induction in CHO-K1 cells by small molecules, qHTS assay (AID 1346980); also: nearly all actives have a fitted effect of over 15% in size
Outline: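 Wild-type cells were seeded at 1,500 per well and settled 5 hr at 37 C, 5% CO2, then exposed to DMSO-dissolved compounds for 17 hr. Caspase-Glo 3/7 reagent was added, and luminescence was read after 30min at room temperature.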

[5] = Caspase-3/7 induction in HepG2 cells by small molecules, qHTS cell viability counter screen (AID 1346981); also: series mostly up to about 92 µM; nearly all actives have a fitted effect of over 30% in size
Outline: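 In this quantitative HTS counter screen, compounds delivered in DMSO were left on unmodified HepG2 cells for 16 hr at 37 C. Viability was then determined fluorometrically with CellTiter-Fluor, in parallel with caspase-3/7 induction in the same wells.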

[6] = molecular target: Nuclear receptor subfamily 1 group I member 2 (Homo sapiens) (UniProt O75469); test: Human pregnane X receptor (PXR) small molecule agonists, qHTS assay (AID 1346982); also: nearly all actives have a fitted effect of over 35% in size; also: potency is read from the fitted curve at half-maximal effect
Outline: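 Reporter HepG2 cells expressing PXR-Luc are cultured in charcoal-stripped FBS (5%), treated with compounds for 24 hr at 37 C, and assayed by ONE-Glo luminescence after 30 min at room temperature.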

[7] = molecular target: Nuclear receptor subfamily 1 group I member 2 (Rattus norvegicus) (UniProt Q9R1A7); test: Rat pregnane X receptor (rPXR) activation by small molecules, qHTS assay (AID 1346983); details: rPXR luciferase reporter cells, One-Glo luminescence, 24 h; max activation: hits give high values; also: nearly all actives have a fitted effect of over 20% in size
Outline: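 Cell-based rPXR luciferase reporter assay, 2,000 cells per well, rested 5hr at 37 C before compound addition in DMSO, then 24 hr at 37 C. One-Glo reagent was added and luminescence read after 30 min at room temperature.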

[8] = molecular target: Nuclear receptor subfamily 1 group I member 2 (Homo sapiens) (UniProt O75469); test: CYP3A4 induction through human pregnane X receptor (PXR) by small molecules, qHTS assay (AID 1346984); also: nearly all actives have a fitted effect of over 40% in size
Outline: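 Induction measured in HepG2-based DPX-2 cells co-expressing human PXR and a CYP3A4 promoter-driven luciferase. After a 24-hour compound exposure, cells received CYP3A4 luciferin substrate at 3uM final for 3 hours, and light output was then recorded.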

[9] = molecular target: Cytochrome P450 2D6 (Homo sapiens) (UniProt P10635); test: Cytochrome P450 Family 2 Subfamily D Member 6 (CYP2D6) small molecule antagonists: luciferase reporter qHTS assay (AID 1671196); also: nearly all actives have a fitted effect of over 50% in size; also: potency is read from the fitted curve at half-maximal effect
Outline: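 Test chemicals meet CYP2D6 plus proluciferin substrate (10 min, RT); NADPH regenerating solution then drives turnover for 1 h. Detection reagent halts the reaction; luminescence measured after 20 min.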

[10] = molecular target: Cytochrome P450 2C19 (Homo sapiens) (UniProt P33261); test: Cytochrome P450 Family 2 Subfamily C Member 19 (CYP2C19) small molecule antagonists: luciferase reporter qHTS assay (AID 1671197); also: nearly all actives have a fitted effect of over 65% in size; also: potency is read from the fitted curve at half-maximal effect
Outline: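 Quantitative high-throughput screen of the Tox21 library using CYP2C19 with proluciferin substrate. Reaction: NADPH regeneration, 37C, 1 h, after 10 min compound preincubation at room temperature. Readout: luminescence.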

[11] = molecular target: Cytochrome P450 2C9 (Homo sapiens) (UniProt P11712); test: Cytochrome P450 Family 2 Subfamily C Member 9 (CYP2C9) small molecule antagonists: luciferase reporter qHTS assay (AID 1671198); also: nearly all actives have a fitted effect of over 50% in size; also: potency is read from the fitted curve at half-maximal effect
Outline: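 CYP2C9 activity was measured with a P450-Glo proluciferin substrate. Enzyme–substrate mix was held with compound for 10 min at room temperature, then NADPH regeneration solution was added for 1 h at 37C. Luciferin product was read as luminescence.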

[12] = molecular target: Cytochrome P450 1A2 (Homo sapiens) (UniProt P05177); test: Cytochrome P450 Family 1 Subfamily A Member 2 (CYP1A2) small molecule antagonists: luciferase reporter qHTS assay (AID 1671199); also: nearly all actives have a fitted effect of over 50% in size; also: potency is read from the fitted curve at half-maximal effect
Outline: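 Steps: enzyme-substrate mix dispensed; test compounds and furafylline control pinned in; 10 min room temperature; NADPH regeneration solution added, 1 h; reaction stopped with luciferin detection reagent; luminescence read after 20 min.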

[13] = molecular target: Voltage-gated inwardly rectifying potassium channel KCNH2 (Homo sapiens) (UniProt Q12809); test: Human Ether-a-go-go-Related Gene (hERG) channel small molecule antagonists: fluorescence cell-based qHTS assay (AID 1671200)
Outline: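 Fluorescence at 540 nm emission (480 nm excitation) was recorded kinetically for 2 min at 1-second intervals once the thallium-containing stimulus reached cells previously loaded with FluxOR II dye.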

[14] = molecular target: Cytochrome P450 3A4 (Homo sapiens) (UniProt P08684); test: Cytochrome P450 Family 3 Subfamily A Member 4 (CYP3A4) small molecule antagonists: luciferase reporter qHTS assay (AID 1671201)
Outline: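 qHTS, 1536-well. CYP3A4 + proluciferin substrate, cpd 10 min RT → NADPH regen 1 h RT → detection reagent 20 min → luminescence (RLU). Ketoconazole positive control.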

[15] = molecular target: Nuclear receptor subfamily 1 group I member 2 (Homo sapiens) (UniProt O75469); test: Human pregnane X receptor (PXR) activation by small molecules, qHTS assay (AID 1346985); also: nearly all actives have a fitted effect of over 40% in size
Outline: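 DPX-2 cells (HepG2 co-transfected with a PXR response element and a CYP3A4-promoter luciferase construct) were seeded at 2,000 per well, rested 5 hr at 37C, then exposed to DMSO-dissolved compounds for 24 hr. Activation was read as luciferase luminescence.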
% is scaled to controls: 0 for no effect and ±100 for the full control effect.

Chain of Cytochrome P450 2C9 (Homo sapiens) (P11712 whole entry, looked up): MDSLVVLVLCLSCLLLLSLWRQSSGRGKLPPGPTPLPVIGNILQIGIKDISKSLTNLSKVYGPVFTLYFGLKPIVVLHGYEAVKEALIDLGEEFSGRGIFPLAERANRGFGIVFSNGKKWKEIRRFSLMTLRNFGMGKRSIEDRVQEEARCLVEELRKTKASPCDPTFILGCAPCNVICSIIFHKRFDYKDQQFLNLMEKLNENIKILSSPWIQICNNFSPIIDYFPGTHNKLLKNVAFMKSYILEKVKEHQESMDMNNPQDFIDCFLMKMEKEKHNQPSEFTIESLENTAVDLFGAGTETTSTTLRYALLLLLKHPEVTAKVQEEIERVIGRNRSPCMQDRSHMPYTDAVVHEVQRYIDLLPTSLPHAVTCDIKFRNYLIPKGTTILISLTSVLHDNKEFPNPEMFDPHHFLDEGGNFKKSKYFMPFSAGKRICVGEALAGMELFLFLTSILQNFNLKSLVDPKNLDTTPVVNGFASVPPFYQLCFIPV
Chain of Cytochrome P450 2D6 (Homo sapiens) (P10635 whole entry, looked up): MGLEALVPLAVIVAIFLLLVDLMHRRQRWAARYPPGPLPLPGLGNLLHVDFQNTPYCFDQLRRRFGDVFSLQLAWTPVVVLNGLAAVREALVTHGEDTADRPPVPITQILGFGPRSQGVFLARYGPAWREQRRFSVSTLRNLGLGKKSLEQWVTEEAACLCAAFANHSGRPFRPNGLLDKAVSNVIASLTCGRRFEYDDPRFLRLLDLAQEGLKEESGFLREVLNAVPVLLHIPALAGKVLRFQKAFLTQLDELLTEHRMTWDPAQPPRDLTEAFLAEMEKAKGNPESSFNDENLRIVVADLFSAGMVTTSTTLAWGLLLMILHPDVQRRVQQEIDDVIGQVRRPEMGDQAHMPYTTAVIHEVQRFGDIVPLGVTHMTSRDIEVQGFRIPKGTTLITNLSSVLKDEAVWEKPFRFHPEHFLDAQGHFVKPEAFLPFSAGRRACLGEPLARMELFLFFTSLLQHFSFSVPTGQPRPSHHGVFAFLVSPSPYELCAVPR
Chain of Cytochrome P450 3A4 (Homo sapiens) (P08684 whole entry, looked up): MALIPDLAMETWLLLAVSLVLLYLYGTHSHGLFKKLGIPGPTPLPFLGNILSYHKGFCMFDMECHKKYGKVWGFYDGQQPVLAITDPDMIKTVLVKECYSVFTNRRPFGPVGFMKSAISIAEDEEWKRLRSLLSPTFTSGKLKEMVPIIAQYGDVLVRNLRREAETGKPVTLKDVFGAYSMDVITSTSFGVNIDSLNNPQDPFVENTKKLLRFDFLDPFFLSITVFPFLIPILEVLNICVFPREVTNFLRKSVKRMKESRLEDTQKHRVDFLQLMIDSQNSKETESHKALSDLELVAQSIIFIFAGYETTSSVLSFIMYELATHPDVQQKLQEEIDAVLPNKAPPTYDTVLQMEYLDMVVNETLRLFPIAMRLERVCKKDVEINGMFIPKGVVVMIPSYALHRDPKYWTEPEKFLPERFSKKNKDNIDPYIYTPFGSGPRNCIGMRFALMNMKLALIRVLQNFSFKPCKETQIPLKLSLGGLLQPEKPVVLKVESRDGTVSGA
Chain of Nuclear receptor subfamily 1 group I member 2 (Homo sapiens) (O75469 whole entry, looked up): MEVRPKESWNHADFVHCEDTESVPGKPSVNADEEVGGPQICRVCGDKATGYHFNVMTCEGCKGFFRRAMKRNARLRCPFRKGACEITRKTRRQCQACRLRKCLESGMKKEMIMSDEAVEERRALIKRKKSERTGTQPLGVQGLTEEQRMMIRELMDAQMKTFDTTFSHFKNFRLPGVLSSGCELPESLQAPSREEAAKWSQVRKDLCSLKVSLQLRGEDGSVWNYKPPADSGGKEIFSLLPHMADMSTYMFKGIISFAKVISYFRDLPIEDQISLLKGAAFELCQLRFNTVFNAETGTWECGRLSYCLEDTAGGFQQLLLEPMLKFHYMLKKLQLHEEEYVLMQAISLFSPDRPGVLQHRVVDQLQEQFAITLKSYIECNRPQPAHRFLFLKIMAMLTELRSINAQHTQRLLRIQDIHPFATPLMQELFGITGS
Chain of Voltage-gated inwardly rectifying potassium channel KCNH2 (Homo sapiens) (Q12809 whole entry, looked up): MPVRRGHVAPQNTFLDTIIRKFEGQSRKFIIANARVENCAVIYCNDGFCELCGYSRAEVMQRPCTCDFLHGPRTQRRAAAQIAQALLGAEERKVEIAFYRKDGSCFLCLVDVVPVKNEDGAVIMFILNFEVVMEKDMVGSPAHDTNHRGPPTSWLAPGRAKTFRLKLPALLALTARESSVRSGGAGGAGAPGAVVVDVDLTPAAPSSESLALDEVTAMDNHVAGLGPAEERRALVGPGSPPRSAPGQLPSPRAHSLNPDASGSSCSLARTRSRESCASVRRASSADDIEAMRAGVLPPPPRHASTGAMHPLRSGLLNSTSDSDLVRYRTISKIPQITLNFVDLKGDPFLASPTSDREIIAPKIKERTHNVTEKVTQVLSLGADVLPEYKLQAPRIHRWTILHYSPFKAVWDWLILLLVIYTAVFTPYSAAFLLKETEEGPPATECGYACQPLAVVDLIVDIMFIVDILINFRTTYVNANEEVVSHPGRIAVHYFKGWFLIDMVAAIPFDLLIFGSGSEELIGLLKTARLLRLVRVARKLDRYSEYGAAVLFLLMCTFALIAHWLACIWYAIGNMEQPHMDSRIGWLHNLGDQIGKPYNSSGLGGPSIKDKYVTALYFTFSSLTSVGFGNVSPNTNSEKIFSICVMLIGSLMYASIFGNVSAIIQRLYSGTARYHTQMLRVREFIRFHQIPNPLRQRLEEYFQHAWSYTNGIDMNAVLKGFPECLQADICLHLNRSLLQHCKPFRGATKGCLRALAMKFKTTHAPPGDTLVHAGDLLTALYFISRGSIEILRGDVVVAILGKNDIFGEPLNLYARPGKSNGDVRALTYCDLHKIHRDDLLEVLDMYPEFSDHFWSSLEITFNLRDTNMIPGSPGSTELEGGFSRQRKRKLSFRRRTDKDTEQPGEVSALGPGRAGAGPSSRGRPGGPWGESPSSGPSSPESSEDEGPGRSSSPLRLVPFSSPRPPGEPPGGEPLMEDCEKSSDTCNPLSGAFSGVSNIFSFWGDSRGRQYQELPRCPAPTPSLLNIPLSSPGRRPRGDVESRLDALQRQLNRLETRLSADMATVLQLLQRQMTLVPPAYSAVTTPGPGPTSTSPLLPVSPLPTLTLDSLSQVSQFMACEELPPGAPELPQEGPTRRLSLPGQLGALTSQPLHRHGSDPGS
Chain of Nuclear receptor subfamily 1 group I member 2 (Rattus norvegicus) (Q9R1A7 whole entry, looked up): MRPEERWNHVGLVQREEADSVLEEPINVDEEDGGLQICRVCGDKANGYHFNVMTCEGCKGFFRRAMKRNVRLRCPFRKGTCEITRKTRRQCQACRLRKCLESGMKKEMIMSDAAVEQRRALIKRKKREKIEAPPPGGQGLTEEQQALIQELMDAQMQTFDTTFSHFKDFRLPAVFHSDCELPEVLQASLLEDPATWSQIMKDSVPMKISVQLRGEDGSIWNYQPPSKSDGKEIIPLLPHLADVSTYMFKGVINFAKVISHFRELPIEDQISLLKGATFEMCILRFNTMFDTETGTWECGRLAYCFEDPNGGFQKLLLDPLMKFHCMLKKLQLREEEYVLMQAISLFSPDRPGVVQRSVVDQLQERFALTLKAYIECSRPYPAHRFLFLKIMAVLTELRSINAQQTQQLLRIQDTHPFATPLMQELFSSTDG
Chain of Cytochrome P450 2C19 (Homo sapiens) (P33261 whole entry, looked up): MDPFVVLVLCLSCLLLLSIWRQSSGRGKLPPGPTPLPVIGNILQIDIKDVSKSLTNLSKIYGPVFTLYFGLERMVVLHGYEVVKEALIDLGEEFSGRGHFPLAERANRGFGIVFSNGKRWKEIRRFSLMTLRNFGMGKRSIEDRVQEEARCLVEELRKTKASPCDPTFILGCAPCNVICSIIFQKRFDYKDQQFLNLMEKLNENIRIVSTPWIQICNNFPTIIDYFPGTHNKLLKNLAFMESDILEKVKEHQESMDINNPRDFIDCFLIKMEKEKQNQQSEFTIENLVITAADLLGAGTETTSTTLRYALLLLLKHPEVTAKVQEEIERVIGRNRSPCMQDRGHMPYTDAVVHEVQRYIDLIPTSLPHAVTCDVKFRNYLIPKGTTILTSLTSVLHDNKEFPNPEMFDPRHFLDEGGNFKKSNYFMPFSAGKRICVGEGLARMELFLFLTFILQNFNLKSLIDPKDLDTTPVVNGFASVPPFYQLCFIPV
Chain of Cytochrome P450 1A2 (Homo sapiens) (P05177 whole entry, looked up): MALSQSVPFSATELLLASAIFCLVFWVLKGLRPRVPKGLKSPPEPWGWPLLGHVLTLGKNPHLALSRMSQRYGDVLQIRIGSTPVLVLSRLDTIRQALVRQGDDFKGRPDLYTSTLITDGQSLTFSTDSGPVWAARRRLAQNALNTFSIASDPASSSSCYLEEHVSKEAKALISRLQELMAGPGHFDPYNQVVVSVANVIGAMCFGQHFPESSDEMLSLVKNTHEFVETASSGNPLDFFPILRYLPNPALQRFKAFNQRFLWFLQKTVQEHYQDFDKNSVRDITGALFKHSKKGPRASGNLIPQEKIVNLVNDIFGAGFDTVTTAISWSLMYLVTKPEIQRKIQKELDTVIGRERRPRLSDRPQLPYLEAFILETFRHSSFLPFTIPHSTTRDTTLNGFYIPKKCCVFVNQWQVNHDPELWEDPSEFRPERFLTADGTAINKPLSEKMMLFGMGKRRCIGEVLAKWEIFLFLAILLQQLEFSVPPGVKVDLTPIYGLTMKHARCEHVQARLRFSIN

C[C@@H]1CCC[C@H](C)N1
inactive: Potency [1] | outcome [2] | Potency [3] | outcome [4] | Potency [5] | Potency [6] | max activation [7] -0.283% | Potency [8] | Potency [9] | Potency [10] | Potency [11] | Potency [12] | Potency [13]

CC(C)COC(=O)c1ccc(N)cc1
inactive: Potency [1] | outcome [2] | Potency [3] | outcome [4] | Potency [5] | max activation [7] 0.562% | Potency [8] | Potency [9] | Potency [13]
active: Potency [6] 21.1 µM | Potency [10] 21.9 µM | Potency [11] 13.8 µM | Potency [12] 6.92 µM

Cc1ccc(C(=O)c2ccc(CC(=O)O)n2C)cc1
inactive: Potency [1] | outcome [2] | Potency [3] | outcome [4] | Potency [5] | Potency [6] | max activation [7] -1.99% | Potency [8] | Potency [9] | Potency [10] | Potency [12] | Potency [13] | Potency [14]

O=[N+]([O-])c1cncn1CCN1CCOCC1
inactive: Potency [1] | outcome [2] | Potency [3] | outcome [4] | Potency [5] | Potency [6] | Potency [9] | Potency [10] | Potency [11] | Potency [12] | Potency [13]

Cc1ccc(-c2ncc(Cl)cc2-c2ccc(S(C)(=O)=O)cc2)cn1
inactive: Potency [1] | outcome [2] | Potency [3] | outcome [4] | Potency [5] | Potency [6] | max activation [7] 7.56% | Potency [10] | Potency [12] | Potency [13]
active: Potency [11] 17.4 µM

CC(=O)N[C@H]1[C@H]([C@H](O)[C@H](O)CO)OC(C(=O)O)=C[C@@H]1N=C(N)N
inactive: Potency [1] | outcome [2] | Potency [3] | outcome [4] | Potency [5] | Potency [6] | max activation [7] -1.75% | Potency [15] | Potency [9] | Potency [10] | Potency [11] | Potency [12] | Potency [13]

CCC(=O)OCc1ccccc1
inactive: Potency [1] | outcome [2] | Potency [3] | outcome [4] | Potency [5] | Potency [6] | Potency [9] | Potency [10] | Potency [11] | Potency [12] | Potency [13] | Potency [14]

O=S(=O)(O)c1cccc(S(=O)(=O)O)c1
inactive: Potency [1] | outcome [2] | Potency [3] | outcome [4] | Potency [5] | Potency [6] | Potency [9] | Potency [10] | Potency [11] | Potency [12] | Potency [13] | Potency [14]

COc1cc(C(=O)NCc2ccc(OCCN(C)C)cc2)cc(OC)c1OC
inactive: Potency [1] | outcome [2] | Potency [3] | outcome [4] | Potency [5] | Potency [6] | max activation [7] 4.67% | Potency [10] | Potency [11] | Potency [12] | Potency [13]

CN1CC(=O)N/C1=N/C(=O)Nc1cccc(Cl)c1
active: Potency [6] 13.3 µM | Potency [12] 20.4 µM
inactive: Potency [1] | outcome [2] | Potency [3] | outcome [4] | Potency [5] | Potency [8] | Potency [10] | Potency [11] | Potency [13] | Potency [14]

Nc1ccn([C@@H]2O[C@H](CO)[C@@H](O)C2O)c(=O)n1 (stereo partly specified)
inactive: Potency [1] | outcome [2] | Potency [3] | outcome [4] | Potency [5] | Potency [6] | max activation [7] -0.294% | Potency [15] | Potency [9] | Potency [11] | Potency [12] | Potency [13] | Potency [14]

Cc1ccc(-c2ccccc2C#N)cc1
inactive: Potency [1] | outcome [2] | Potency [3] | outcome [4] | Potency [5] | Potency [6] | Potency [9] | Potency [13]
active: Potency [10] 17.4 µM | Potency [11] 15.5 µM | Potency [12] 13.8 µM

CC1(C)[C@@H]2CC[C@@]1(C)[C@H](O)C2
inactive: Potency [1] | outcome [2] | Potency [3] | outcome [4] | Potency [5] | Potency [6] | Potency [9] | Potency [10] | Potency [11] | Potency [12] | Potency [13] | Potency [14]

CC1=CCC(O)(C(C)C)CC1 (stereo unspecified)
inactive: Potency [1] | outcome [2] | Potency [3] | outcome [4] | Potency [5] | Potency [6] | Potency [9] | Potency [10] | Potency [11] | Potency [12] | Potency [13]

C=CCOCC(O)CO (stereo unspecified)
inactive: Potency [1] | outcome [2] | Potency [3] | outcome [4] | Potency [5] | Potency [6] | Potency [9] | Potency [10] | Potency [11] | Potency [12] | Potency [13] | Potency [14]

C=C(C)C(=O)OCCOCCOCCOCCOC(=O)C(=C)C
inactive: Potency [1] | outcome [2] | Potency [3] | outcome [4] | Potency [5] | Potency [6] | Potency [9] | Potency [13]
active: Potency [10] 71 µM | Potency [11] 63.3 µM | Potency [12] 63.3 µM

Cc1nc(C2CCCCC2)c(-c2ccc(S(N)(=O)=O)c(F)c2)o1
active: Potency [6] 21.1 µM | Potency [9] 13.8 µM | Potency [10] 38.9 µM | Potency [11] 3.47 µM
inactive: Potency [1] | outcome [2] | Potency [3] | outcome [4] | Potency [5] | Potency [12] | Potency [13]

CC1CCC(CO)CC1 (stereo unspecified)
inactive: Potency [1] | outcome [2] | Potency [3] | outcome [4] | Potency [5] | Potency [6] | Potency [9] | Potency [10] | Potency [11] | Potency [12] | Potency [13] | Potency [14]

CC(=O)c1ccccc1[N+](=O)[O-]
inactive: Potency [1] | outcome [2] | Potency [3] | outcome [4] | Potency [5] | Potency [9] | Potency [10] | Potency [11] | Potency [13] | Potency [14]
active: Potency [6] 30.1 µM | Potency [12] 39.2 µM
